# Reference: PubChem BioAssay
# Inconclusive results are not listed. Calls of active or inactive are those of the source.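 Rule for the calls: active = cell viability at or below a set limit in both duplicate runs, the limit being the all-compound median minus 4 SD (cut at about 23% in these data, passing the limit was not always enough); inconclusive = no clear call, values can overlap the other calls; inactive = the rest.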
# Assay: viability of HCT116 without oncogenic beta-catenin – human colon tumor cells, pilot screen (AID 823);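 note: 0% = wells killed by 20 µM Hyamine and 100% = untreated DMSO cell wells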
# Settings: HCT116 beta-catenin knockout viability, CellTiter-Glo, 60 h; at 10 µM; hits give low values
row,Compound,viability
1,O=C(CCCN1C(=O)c2ccccc2C1=O)Nc1ccccc1C(=O)N1CCOCC1,102% (inactive)
2,COc1cccc(C2CC(=O)N3CN(c4ccccc4F)CSC3=C2C#N)c1 (stereo not given),102% (inactive)
3,C=CCNc1oc(Cc2cccc3ccccc23)nc1C#N,107% (inactive)
4,O=C(c1ccccc1)c1ccc2nc(N3CCCCC3)c3nncn3c2c1,45.4% (inactive)
5,O=C(CSCC(=O)NC1CC1)Nc1ccccc1,98.2% (inactive)
6,Cc1ccc(N(C(=O)c2cccs2)C2C=CS(=O)(=O)C2)cc1 (stereo not given),98.3% (inactive)
7,COc1ccc(NC(=O)N(Cc2ccc(C)cc2)Cc2ccccn2)c(OC)c1,91% (inactive)
8,CC(=O)C(C)Oc1ccc2c3c(c(=O)oc2c1)CCCC3 (stereo not given),93% (inactive)
9,CC(=O)c1c(C)oc(C)c1CSCc1ccc(C(=O)O)o1,95.7% (inactive)
10,CCn1c(CNC(=O)C(C)(C)C)nc2ccccc21,104% (inactive)
11,Cc1cc(C)n(-c2nnc(C)n2/N=C/c2cc(Br)ccc2OCc2ccccc2)n1,12.4% (active)
12,CCC(=O)Nc1cccc(-c2nnc(SCC(=O)c3ccccc3)n2C)c1,91.7% (inactive)
13,O=C(COc1cccc2ccccc12)N1CCN(c2ccccc2)CC1,90.8% (inactive)
14,O=C(O)CSc1cccc2cccnc12,96.5% (inactive)
15,CN=C1SC(CC(=O)Nc2ccccc2F)C(=O)N1C (stereo not given),112% (inactive)
16,COc1ccc2[nH]c(C)c(CN3CCC(C)CC3)c(=O)c2c1,98.5% (inactive)
17,O=C(OCN1C(=O)c2ccccc2C1=O)c1ccco1,96.7% (inactive)
18,O=C1CC(N2CCN(C(c3ccccc3)c3ccccc3)CC2)C(=O)N1 (stereo not given),102% (inactive)
19,CCN(CC)CCNC(=O)Cn1cnc2sc(C)c(S(=O)(=O)N3CCOCC3)c2c1=O,99% (inactive)
20,COc1ccc(C2CC(c3ccc(F)cc3)Nc3nc(N)nn32)cc1 (stereo not given),98.1% (inactive)

row,Compound,viability
1,CCOc1ccccc1C(=O)NC1CCN(Cc2nnnn2C2CCCC2)CC1,102% (inactive)
2,CCOc1ccc(C(=O)Nc2c3c(nn2-c2ccc(C)cc2)CS(=O)C3)cc1OCC (stereo not given),97.6% (inactive)
3,Cc1ccc(-c2nn(C)c(=O)c3ccccc23)cc1CNC(=O)c1ccco1,78.3% (inactive)
4,O=C(CNS(=O)(=O)c1ccc(C(=O)N2CCCCC2)cc1)N1CCCCC1,93.3% (inactive)
5,CCOC(=O)CON1C(=O)C(C)(C)N(OCC(=O)OCC)C(=O)C1(C)C,104% (inactive)
6,Cc1[nH]c2ccc(-c3n[nH]c(=S)n3C)cc2c1C,98.9% (inactive)
7,Cc1onc(-c2ccccc2Cl)c1C(=O)OCN1C(=O)c2ccccc2C1=O,90% (inactive)
8,CSC1=NCCN1C(=O)c1cccs1,99% (inactive)
9,O=C(C1CCC(CNc2c(N3CCCCC3)c(=O)c2=O)CC1)N1CCN(c2ccccn2)CC1 (stereo not given),102% (inactive)
10,CC1CCCN(c2nc3c(c(=O)[nH]c(=O)n3C)n2Cc2ccccc2Cl)C1 (stereo not given),84.9% (inactive)
11,COc1ccc(CC(=O)N2CC3(C)CC2CC(C)(C)C3)cc1OC (stereo not given),92.7% (inactive)
12,Cc1cccnc1NC(=O)c1c(O)c2ccccc2n(C)c1=O,92% (inactive)
13,CCN(CC)P1(=O)OC(c2cc(OC)c(OC)c(OC)c2)=Nc2c1c(C)nn2-c1ccccc1 (stereo not given),95.8% (inactive)
14,CCOc1ccc(NC(=O)CSc2nnc(Cn3c(=O)sc4ccccc43)n2C)cc1,98% (inactive)
15,Cc1ccc(N(C(=O)CC2NC(=O)NC2=O)C2(C(=O)NC3CCCC3)CCCCC2)cc1 (stereo not given),95.2% (inactive)
16,Cn1c(NC(=O)Cc2ccc(F)cc2)cc(=O)n(C)c1=O,109% (inactive)
17,COc1ccc(C2CC(=O)c3cnc(NC(=O)c4ccccc4)nc3C2)cc1OC (stereo not given),105% (inactive)
18,Cc1cccc(N2CCN(C(=O)C3CCN(c4nnc(-n5cccc5)s4)CC3)CC2C)c1 (stereo not given),40.1% (inactive)
19,O=C(NCc1ccccc1)c1cc(S(=O)(=O)N2CCOCC2)ccc1F,94.7% (inactive)
20,O=C(CN1C(=O)C2C3C=CC(C3)C2C1=O)Nc1ccc2nccnc2c1 (stereo not given),105% (inactive)
